Compound activity (PubChem BioAssay)
Mdm2 MdmX PPI – inhibitors of human Mdm2-MdmX association, primary screen, cell-based, luminescence, split luciferase, SaOS-2, uHTS; 330,000 compounds, 3% hits; AID 485346, 2010; Protein Mdm4 (Homo sapiens) + E3 ubiquitin-protein ligase Mdm2 (Homo sapiens), …; SaOS-2 split-luciferase Mdm2/MdmX complementation; inhibition, % at 8 µM;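 active means inhibition of at least 50% at 8 µM in the primary screen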
Shn3 3UTR inh – reduction of Shn3 3'UTR firefly luciferase signal, primary screen, Schnurri-3 inhibitor project, cell-based, Clone20 osteoblasts, set 2. Clone20 osteoblast Shn3 3'UTR firefly luciferase, 24 h. inhibition, % at 12.5 µM. 360,000 compounds, 0.52% hits;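 active means mean inhibition of at least 75% with every replicate also reaching 75%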;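 further: 0% = median of neutral control wells and 100% = pilot-screen positive control compound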
697 NFkB inh – inhibitors of PMA/ionomycin-induced NF-kB reporter, 697 cells, primary screen, B-cell NF-kB inhibitor project, cell-based, luminescence, uHTS; inhibition, % at 4 µM; AID 435022, 2010; 330,000 compounds, 0.33% hits; 697 B-cell NF-kB luciferase reporter, 16 h; in the data active means inhibition above about 35%
Jurkat NFkB inh – inhibitors of induced NF-kB luciferase reporter, primary screen, TCR NF-kB activation inhibitor project, cell-based, luminescence, uHTS; 330,000 compounds, 0.53% hits; Jurkat, PMA/ionomycin-induced NF-kB luciferase reporter; inhibition, % at 4 µM; in the data active means inhibition above about 50%
Gli-Sufu block – Gli-Sufu pathway antagonists, primary screen, luciferase luminescence, Sufu-KO-LIGHT cells, uHTS. Sufu-KO-LIGHT fibroblasts, Gli luciferase reporter luminescence. inhibition, % at 5 µM. 340,000 compounds, 0.74% hits. AID 588413, 2011;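 active means inhibition above about 55%, limit read from the data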;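 further: 0% = DMSO-treated cells and 100% = wells with medium but no cells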
Mdm2-MdmX conf – Mdm2-MdmX complex disruptors, retested hits, confirmation, luminescence, single concentration; shares compounds with Mdm2 MdmX PPI; Mdm2-MdmX binding, luminescent assay; inhibition, % at 8 µM; 10,000 compounds, 55% hits; in the data active means inhibition above about 40%
Full FLuc ctr – full-length luciferase signal inhibition, confirmation, counter-screen for Mdm2/MdmX interaction inhibitor project, cell-based, single concentration, SaOS-2; SaOS-2 full-length luciferase counterscreen, luminescence; shares compounds with Mdm2 MdmX PPI; inhibition, % at 8 µM; 6,200 compounds, 77% hits; AID 504607, 2011;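 active means mean inhibition at 8 µM reaching about 37%, which flags the compound as non-specific, limit read from the data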;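 further: p53-null SaOS-2 cells with luciferase driven by a doxycycline-inducible promoter; compound on cells about two nights before reading with doxycycline added after day one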
Numbers without * were called inactive; ? = inconclusive; / = no result given. The list is not random: actives were taken first. Their share in the collection is about 3.8%.

SMILES	Mdm2 MdmX PPI	Shn3 3UTR inh	697 NFkB inh	Jurkat NFkB inh	Gli-Sufu block	Mdm2-MdmX conf	others
Cc1ccc2cc(CN(c3ccccc3)S(=O)(=O)c3ccccc3)c(=O)[nH]c2c1	2	-17	-51	-35	11	/
COc1ccc(S(=O)(=O)N2CCC(C(=O)NCCCc3ccccc3)CC2)cc1	28	17	14	2	-10	/
COC(=O)c1cc(Cl)c(NC(=O)C(C)C)cc1OC	7	-17	-9	0	-1	/
CCN(CC)CCNC(=O)c1ccc(NC(=O)c2cc(-c3ccco3)nc3ccccc23)cc1	55*	21	7	-13	3	22
CC(C)=CCc1cc([C@@H]2COc3c(ccc4c3C=CC(C)(C)O4)C2)c(O)cc1O	64*	92*	-26	20	5	-7
Cc1cc2ccccc2cc1C(=O)c1ccccc1	/	-41	/	/	0	/
O=C(CCn1cnc(-c2ccccc2)c1-c1ccccc1)N/N=C/c1ccccc1O	76*	?	-14	26	0	69*	Full FLuc ctr=26
S=C(NCc1ccc2[nH]c3c(c2c1)CCCC3)Nc1ccccc1	70*	2	-25	-4	-22	15
O=C(COc1ccc(S(=O)(=O)N2CCOCC2)cc1)Nc1ccc(Cl)c(C(F)(F)F)c1	61*	43	19	26	6	43*	Full FLuc ctr=65*
CC(=O)OC1CCC2(C)C(CCC3C2CC(=O)C2(C)C3CC(C3CCCC3=O)C2C(C)=O)C1 (stereo not given)	/	-2	/	/	8	/
CSCCC(C(=O)Nc1c(C)cccc1C)N1CCN(c2ccc(C(F)(F)F)cn2)CC1 (stereo not given)	/	0	/	/	/	/
CCN(CC)c1ccc(CN(C(=O)c2cccs2)C2CCS(=O)(=O)C2)cc1 (stereo not given)	-19	7	0	22	-2	/
N=c1n(Cc2ccccc2)c2ccccc2n1CC(O)c1ccco1 (stereo not given)	35	29	-19	0	-15	/
CCC(C)NS(=O)(=O)c1ccc(NC(=O)c2cccs2)cc1 (stereo not given)	18	8	3	3	2	/
COc1ccc(/C=C2\CCc3ccccc3C2=O)cc1OC	7	-36	-87	0	-20	/
CC1CCCCN1S(=O)(=O)c1ccc(C(=O)N2CCOCC2)cc1 (stereo not given)	0	6	7	-17	3	/
CC(C)(C)OC(=O)NCc1ccc(NC(=O)c2nc[nH]c2C(=O)NCCCCNC(=O)c2[nH]cnc2C(=O)Nc2ccc(CNC(=O)OC(C)(C)C)cc2)cc1	96*	23	0	11	36	7
CCOc1ccc2c(c1)C(C)=CC(C)(C)N2S(=O)(=O)c1ccc(F)cc1	51*	20	10	38	/	53*	Full FLuc ctr=49*
COCCn1c(SCC(=O)Nc2ccc(F)cc2F)nc2c([nH]c3ccccc32)c1=O	55*	9	-13	-14	4	53*	Full FLuc ctr=14
Cn1c(SCC(=O)N2CCCC2)nc2ccccc21	10	-7	-5	0	-4	/
COc1ccc(CCNc2ncnc3cc(OC)c(OC)cc23)cc1OC	/	67	/	/	44	/
CCCN(C(=O)CCNC(=O)Cn1cnc2ccccc2c1=O)c1cccc(Cl)c1	14	5	-11	23	-16	/
Cc1nc(Nc2cccc(C(F)(F)F)c2)nc2c1C(=O)CC(C)C2 (stereo not given)	54*	-1	-6	-7	9	12
C/C(=N\NC(=O)c1ccc(NS(=O)(=O)c2cccs2)cc1)c1ccccn1	58*	/	14	12	4	-6
O=C(CCl)c1ccc2c(c1)CCN2C(=O)C1CC1	80*	/	13	17	/	39	Full FLuc ctr=27
SMILES	Mdm2 MdmX PPI	Shn3 3UTR inh	697 NFkB inh	Jurkat NFkB inh	Gli-Sufu block	Mdm2-MdmX conf	others
Cc1cc2ccccn2c1C(=O)c1ccc([N+](=O)[O-])o1	64*	62	33	20	-2	26
Cc1occc1C(=O)N=Nc1c(O)[nH]c2ccc(Br)cc12	-116	/	-68	-62	/	/
CC[C@H](C)[C@@H](C(=O)NCCCCCCCCCCC(=O)N1CCNCC1)n1cc(CCCCCN)nn1	0	-3	-17	-18	1	/
O=c1[nH]c2cc(Cl)cc([N+](=O)[O-])c2c2ccc(Cl)cc12	/	-4	/	/	/	/
O=C(Nc1ccc(Cl)c(Cl)c1)Nc1nnc(CSc2ccccc2)s1	95*	58	-45	23	47	77*	Full FLuc ctr=50*
O=C(Nc1nc2ccccc2s1)c1cc(-c2ccco2)nc2ccccc12	66*	-2	-21	15	-7	45*	Full FLuc ctr=55*
COc1ccccc1-c1cc(C(F)(F)F)nc(S(C)(=O)=O)n1	97*	97*	-14	-21	-1	79*	Full FLuc ctr=53*
Cc1ccc(Cn2nnnc2CN2CCC(c3nc4ccc(Cl)cc4[nH]3)CC2)cc1	58*	63	18	45	35	38	Full FLuc ctr=46*
Cc1cc(OCC(=O)Nc2nnc(C3CC3)s2)ccc1C(C)C	-4	-5	10	3	11	/
CCC1CCCCN1CCCNC(=O)c1cn(CC)c2ccc(S(=O)(=O)N(C)C3CCCCC3)cc2c1=O (stereo not given)	21	14	-89	-21	31	/
CCCN(C(=O)CCl)C1=CCCCC1	85*	6	-2	-5	-6	27
CC1(C)C2CCC1(C)C(OCCNCCOC(=O)Nc1ccccc1)C2 (stereo not given)	5	-11	4	0	-4	/
COc1ccccc1/C=C1\N=C(C(C)(C)C)OC1=O	19	5	-18	3	-8	/
COc1ccc(OC)c(Nc2ncnc3ccc(Br)cc23)c1	51*	9	-4	18	-23	35
CCn1c(SCC(=O)Nc2nc(-c3ccccc3)cs2)nc2c1c(=O)n(C)c(=O)n2C	64*	2	-21	0	-2	8
O=C(COC(=O)c1cnccn1)c1ccc2ccccc2c1	19	-7	12	20	6	/
C/C(=N/NC(=O)CCC(=O)Nc1ccc(Br)cc1)c1ccc(Br)cc1	51*	3	13	-4	8	7
CCN(C(=O)COC(=O)c1ccc(SC)cc1OC)C1CCS(=O)(=O)C1 (stereo not given)	28	-4	16	18	-7	/
CC1c2cc3c(cc2CCN1C(=O)c1ccc(Br)cc1)OCCCO3 (stereo not given)	70*	13	-11	39	3	46*	Full FLuc ctr=47*
